# What was measured:
# Experiment in all cases: DAPPL (digital affinity profiling via proximity ligation, sequencing); 10 mM Tris-HCl pH 7.5, 50 mM NaCl, 1 mM DTT, 4% glycerol, room temperature, 30 min; GST-TFs on glutathione beads, 16-mer random dsDNA library, 0.1% formaldehyde crosslink after washing; high values mean tight binding
# FEV = target: T1, FEV (Homo sapiens, UniProt Q99581 1-238); conditions: protein: recombinant; tags: N-terminal GST; dsDNA, one strand shown
# T1 sequence: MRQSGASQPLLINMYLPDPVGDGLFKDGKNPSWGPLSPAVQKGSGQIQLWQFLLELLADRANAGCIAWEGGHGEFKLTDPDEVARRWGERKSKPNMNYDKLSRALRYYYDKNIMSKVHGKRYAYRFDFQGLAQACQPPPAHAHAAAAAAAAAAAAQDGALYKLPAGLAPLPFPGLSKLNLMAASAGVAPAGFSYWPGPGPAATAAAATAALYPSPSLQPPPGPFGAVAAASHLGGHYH
# In short: (§1)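 The binding signal reported is, for every hexamer, its read frequency for a factor over its read frequency for the tag-only sample. Reads came from pools of yeast-expressed, GST-fused human transcription factors on glutathione beads, barcoded with DNA and mixed with that sample, which were incubated with 200 nmole of a random double-stranded 16-mer DNA library in Tris/NaCl/DTT/glycerol buffer at room temperature for 30 min. After washing, the pools were crosslinked with 0.1% formaldehyde, proximity-ligated with BsaI/T4 ligase for 1 h at 37 °C, PCR-amplified and sequenced on an Illumina NextSeq500.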
# ETV5 = ETV5 (Homo sapiens, UniProt P41161 1-510); conditions: protein: recombinant; tags: N-terminal GST; dsDNA, one strand shown
# In short: as §1
# HSF1 = HSF1 (Homo sapiens, UniProt Q00613 1-529); conditions: protein: recombinant; tags: N-terminal GST; chain copies: 3; dsDNA, one strand shown
# In short: as §1
# SPIC = target: T2, SPIC (Homo sapiens, UniProt Q8N5J4 1-248); conditions: protein: recombinant; tags: N-terminal GST; dsDNA, one strand shown
# T2 sequence: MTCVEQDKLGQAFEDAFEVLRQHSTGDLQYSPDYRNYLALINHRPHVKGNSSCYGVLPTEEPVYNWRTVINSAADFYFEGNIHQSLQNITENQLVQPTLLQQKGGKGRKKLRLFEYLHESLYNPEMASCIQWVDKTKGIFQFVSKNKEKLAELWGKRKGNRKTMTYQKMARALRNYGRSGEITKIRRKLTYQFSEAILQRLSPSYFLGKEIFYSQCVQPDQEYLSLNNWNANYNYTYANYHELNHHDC
# In short: as §1
# ELF4 = ELF4 (Homo sapiens, UniProt Q99607 1-663); conditions: protein: recombinant; tags: N-terminal GST; dsDNA, one strand shown
# In short: as §1
# ELK4 = target: T3, ELK4 (Homo sapiens, UniProt P28324-2 1-405); conditions: protein: recombinant; tags: N-terminal GST; dsDNA, one strand shown
# T3 sequence: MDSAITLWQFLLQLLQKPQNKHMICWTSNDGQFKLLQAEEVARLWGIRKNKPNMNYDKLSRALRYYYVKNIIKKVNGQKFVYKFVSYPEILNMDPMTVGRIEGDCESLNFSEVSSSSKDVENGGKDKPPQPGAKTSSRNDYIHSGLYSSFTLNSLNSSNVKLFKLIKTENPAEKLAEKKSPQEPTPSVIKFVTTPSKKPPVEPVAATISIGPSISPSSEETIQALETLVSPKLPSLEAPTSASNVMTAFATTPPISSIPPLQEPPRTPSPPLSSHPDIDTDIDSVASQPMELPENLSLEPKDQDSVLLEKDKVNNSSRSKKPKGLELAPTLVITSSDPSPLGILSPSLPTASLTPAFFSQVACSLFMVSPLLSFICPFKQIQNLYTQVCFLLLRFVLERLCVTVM
# In short: as §1
# ETV2 = target: T4, ETV2 (Homo sapiens, UniProt O00321 1-342); conditions: protein: recombinant; tags: N-terminal GST; dsDNA, one strand shown
# T4 sequence: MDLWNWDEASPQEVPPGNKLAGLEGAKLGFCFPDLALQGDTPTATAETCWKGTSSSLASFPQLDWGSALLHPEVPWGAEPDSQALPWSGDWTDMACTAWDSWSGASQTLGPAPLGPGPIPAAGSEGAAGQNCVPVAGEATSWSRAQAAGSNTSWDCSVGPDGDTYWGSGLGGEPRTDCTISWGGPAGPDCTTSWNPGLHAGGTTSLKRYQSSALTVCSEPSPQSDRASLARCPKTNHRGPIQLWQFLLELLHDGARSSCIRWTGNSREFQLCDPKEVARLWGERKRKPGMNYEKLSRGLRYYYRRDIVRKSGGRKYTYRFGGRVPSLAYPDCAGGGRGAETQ
# In short: as §1
# ELF3 = target: T5, ELF3 (Homo sapiens, UniProt P78545 1-371); conditions: protein: recombinant; tags: N-terminal GST; dsDNA, one strand shown
# T5 sequence: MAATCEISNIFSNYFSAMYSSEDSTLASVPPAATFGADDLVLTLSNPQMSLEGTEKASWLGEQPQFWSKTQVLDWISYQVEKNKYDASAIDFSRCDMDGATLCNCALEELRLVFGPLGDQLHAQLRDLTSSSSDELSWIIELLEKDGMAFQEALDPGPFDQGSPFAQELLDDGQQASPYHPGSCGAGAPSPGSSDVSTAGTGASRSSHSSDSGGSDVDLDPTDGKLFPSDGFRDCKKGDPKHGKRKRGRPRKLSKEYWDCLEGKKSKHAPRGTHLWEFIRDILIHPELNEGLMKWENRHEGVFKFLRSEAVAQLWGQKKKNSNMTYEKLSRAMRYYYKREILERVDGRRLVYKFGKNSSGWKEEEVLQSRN
# In short: as §1
# CRX = CRX (Homo sapiens, UniProt O43186 1-299); conditions: protein: recombinant; tags: N-terminal GST; dsDNA, one strand shown
# In short: as §1
# ETV1 = ETV1 (Homo sapiens, UniProt P50549 1-477); conditions: protein: recombinant; tags: N-terminal GST; dsDNA, one strand shown
# In short: as §1
# ERF = target: T6, ERF (Homo sapiens, UniProt P50548 1-548); conditions: protein: recombinant; tags: N-terminal GST; dsDNA, one strand shown
# T6 sequence: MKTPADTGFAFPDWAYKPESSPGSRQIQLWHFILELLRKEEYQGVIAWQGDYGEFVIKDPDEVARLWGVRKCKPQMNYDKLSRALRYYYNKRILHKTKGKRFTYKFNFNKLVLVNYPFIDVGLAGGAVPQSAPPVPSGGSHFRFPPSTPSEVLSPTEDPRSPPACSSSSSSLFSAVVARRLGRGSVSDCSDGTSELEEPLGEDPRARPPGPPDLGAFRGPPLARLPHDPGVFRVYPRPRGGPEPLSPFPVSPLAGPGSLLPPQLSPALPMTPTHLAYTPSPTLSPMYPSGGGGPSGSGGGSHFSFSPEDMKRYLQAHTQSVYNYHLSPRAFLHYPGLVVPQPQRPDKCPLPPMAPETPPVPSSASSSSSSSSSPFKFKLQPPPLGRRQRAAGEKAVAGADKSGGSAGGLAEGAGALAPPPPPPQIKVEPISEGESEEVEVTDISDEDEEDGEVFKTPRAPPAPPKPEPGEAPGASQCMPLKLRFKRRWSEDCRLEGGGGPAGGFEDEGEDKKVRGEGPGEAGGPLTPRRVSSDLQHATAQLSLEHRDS
# In short: as §1
# ETV3L = target: T7, ETV3L (Homo sapiens, UniProt Q6ZN32 1-361); conditions: protein: recombinant; tags: N-terminal GST; dsDNA, one strand shown
# T7 sequence: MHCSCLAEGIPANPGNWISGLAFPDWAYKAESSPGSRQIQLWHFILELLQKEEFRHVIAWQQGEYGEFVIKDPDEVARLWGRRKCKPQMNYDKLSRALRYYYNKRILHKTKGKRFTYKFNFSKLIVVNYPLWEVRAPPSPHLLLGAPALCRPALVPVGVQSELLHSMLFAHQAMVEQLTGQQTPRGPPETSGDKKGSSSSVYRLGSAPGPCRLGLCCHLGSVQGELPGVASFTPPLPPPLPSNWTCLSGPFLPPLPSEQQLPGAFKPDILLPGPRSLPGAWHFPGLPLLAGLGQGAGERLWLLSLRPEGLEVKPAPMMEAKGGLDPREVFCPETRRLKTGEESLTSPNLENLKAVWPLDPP
# In short: as §1
# ETS2 = target: T8, ETS2 (Homo sapiens, UniProt P15036 1-469); conditions: protein: recombinant; tags: N-terminal GST; dsDNA, one strand shown
# T8 sequence: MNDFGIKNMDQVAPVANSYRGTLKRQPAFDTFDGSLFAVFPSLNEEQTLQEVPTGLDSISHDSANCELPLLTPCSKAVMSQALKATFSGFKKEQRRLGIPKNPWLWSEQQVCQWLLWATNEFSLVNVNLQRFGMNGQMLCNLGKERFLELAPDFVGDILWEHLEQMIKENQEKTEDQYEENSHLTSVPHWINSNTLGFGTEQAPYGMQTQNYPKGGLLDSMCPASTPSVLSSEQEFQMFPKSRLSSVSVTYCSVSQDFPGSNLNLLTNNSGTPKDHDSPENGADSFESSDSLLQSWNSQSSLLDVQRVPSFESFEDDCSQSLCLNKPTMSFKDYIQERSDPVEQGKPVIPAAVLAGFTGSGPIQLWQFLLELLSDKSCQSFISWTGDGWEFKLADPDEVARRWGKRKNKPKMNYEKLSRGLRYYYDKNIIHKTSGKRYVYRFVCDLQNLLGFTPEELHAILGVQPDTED
# In short: as §1
# SPDEF = target: T9, SPDEF (Homo sapiens, UniProt O95238 1-335); conditions: protein: recombinant; tags: N-terminal GST; dsDNA, one strand shown
# T9 sequence: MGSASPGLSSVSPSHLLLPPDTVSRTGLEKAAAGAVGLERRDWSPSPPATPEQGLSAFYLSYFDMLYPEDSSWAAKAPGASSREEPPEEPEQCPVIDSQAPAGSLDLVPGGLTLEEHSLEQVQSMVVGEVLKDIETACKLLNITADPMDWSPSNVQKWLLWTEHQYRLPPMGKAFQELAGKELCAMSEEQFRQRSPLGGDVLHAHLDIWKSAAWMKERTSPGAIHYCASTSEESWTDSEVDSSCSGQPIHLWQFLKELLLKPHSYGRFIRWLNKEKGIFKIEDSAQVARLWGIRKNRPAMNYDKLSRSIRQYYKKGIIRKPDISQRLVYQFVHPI
# In short: as §1
# ETV7 = target: T10, ETV7 (Homo sapiens, UniProt Q9Y603 1-341); conditions: protein: recombinant; tags: N-terminal GST; dsDNA, one strand shown
# T10 sequence: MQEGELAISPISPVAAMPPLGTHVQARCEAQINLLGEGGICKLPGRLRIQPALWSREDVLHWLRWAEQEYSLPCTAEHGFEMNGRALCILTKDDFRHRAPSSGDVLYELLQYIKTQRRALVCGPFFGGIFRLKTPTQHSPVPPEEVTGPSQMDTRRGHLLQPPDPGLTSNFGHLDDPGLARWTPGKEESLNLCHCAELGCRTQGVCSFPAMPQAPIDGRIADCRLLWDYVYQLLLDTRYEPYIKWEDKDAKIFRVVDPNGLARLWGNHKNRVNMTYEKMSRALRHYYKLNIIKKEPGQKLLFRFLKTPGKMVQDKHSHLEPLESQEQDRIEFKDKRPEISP
# In short: as §1
# ELF5 = target: T11, ELF5 (Homo sapiens, UniProt Q9UKW6-2 1-255); conditions: protein: recombinant; tags: N-terminal GST; dsDNA, one strand shown
# T11 sequence: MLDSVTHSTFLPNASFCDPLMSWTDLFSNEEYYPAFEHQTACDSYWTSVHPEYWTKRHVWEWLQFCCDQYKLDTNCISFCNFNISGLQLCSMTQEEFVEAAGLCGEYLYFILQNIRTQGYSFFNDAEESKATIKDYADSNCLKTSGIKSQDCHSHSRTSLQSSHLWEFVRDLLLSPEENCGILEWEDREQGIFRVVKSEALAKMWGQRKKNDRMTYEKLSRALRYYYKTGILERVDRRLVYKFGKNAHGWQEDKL
# In short: as §1
# ETV3 = target: T12, ETV3 (Homo sapiens, UniProt P41162-2 1-143); conditions: protein: recombinant; tags: N-terminal GST; dsDNA, one strand shown
# T12 sequence: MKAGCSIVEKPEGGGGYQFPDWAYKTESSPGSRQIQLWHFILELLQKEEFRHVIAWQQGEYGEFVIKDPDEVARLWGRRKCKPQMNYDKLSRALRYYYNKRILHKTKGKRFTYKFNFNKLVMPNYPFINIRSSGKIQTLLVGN
# In short: as §1
# ETV6 = ETV6 (Homo sapiens, UniProt P41212 1-452); conditions: protein: recombinant; tags: N-terminal GST; dsDNA, one strand shown
# In short: as §1
# ELF4, sequence (Q99607 whole entry): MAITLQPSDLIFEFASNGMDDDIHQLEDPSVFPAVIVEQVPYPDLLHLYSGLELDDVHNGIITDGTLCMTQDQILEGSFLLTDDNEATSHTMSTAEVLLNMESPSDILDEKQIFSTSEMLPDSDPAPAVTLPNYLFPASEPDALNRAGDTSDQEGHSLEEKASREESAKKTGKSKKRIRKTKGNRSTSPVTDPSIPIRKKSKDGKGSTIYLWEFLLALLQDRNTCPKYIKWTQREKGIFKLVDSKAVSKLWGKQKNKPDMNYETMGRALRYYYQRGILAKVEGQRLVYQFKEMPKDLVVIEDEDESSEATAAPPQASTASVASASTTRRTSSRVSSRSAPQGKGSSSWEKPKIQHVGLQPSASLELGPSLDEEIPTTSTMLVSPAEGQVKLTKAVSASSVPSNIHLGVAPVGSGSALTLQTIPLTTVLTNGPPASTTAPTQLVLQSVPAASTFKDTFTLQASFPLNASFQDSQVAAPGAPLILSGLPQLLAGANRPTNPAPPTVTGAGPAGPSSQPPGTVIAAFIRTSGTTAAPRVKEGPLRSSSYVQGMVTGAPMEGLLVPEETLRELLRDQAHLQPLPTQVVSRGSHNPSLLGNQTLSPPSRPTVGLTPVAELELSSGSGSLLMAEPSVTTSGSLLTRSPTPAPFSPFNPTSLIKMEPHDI
# CRX, sequence (O43186 whole entry): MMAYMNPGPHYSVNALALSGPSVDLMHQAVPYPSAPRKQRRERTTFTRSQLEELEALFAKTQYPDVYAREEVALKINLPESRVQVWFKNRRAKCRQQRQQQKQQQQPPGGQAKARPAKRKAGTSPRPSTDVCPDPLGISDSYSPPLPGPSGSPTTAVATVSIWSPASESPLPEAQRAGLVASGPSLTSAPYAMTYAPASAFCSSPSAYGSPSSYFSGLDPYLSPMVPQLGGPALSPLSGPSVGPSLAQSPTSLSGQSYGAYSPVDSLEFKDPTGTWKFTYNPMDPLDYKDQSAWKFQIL
# ETV6, sequence (P41212 whole entry): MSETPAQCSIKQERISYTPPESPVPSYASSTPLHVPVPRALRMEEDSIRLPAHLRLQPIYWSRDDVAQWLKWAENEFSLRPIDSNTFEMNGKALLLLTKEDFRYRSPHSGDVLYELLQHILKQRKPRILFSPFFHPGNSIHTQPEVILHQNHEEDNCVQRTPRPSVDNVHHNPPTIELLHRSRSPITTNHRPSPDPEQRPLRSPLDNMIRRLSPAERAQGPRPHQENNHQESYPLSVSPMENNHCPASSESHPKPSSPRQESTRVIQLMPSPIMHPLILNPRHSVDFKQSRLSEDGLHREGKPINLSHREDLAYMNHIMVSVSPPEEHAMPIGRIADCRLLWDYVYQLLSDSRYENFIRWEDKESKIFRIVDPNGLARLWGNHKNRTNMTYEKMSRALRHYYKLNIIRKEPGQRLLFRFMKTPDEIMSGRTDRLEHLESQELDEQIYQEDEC
# ETV5, sequence (P41161 whole entry): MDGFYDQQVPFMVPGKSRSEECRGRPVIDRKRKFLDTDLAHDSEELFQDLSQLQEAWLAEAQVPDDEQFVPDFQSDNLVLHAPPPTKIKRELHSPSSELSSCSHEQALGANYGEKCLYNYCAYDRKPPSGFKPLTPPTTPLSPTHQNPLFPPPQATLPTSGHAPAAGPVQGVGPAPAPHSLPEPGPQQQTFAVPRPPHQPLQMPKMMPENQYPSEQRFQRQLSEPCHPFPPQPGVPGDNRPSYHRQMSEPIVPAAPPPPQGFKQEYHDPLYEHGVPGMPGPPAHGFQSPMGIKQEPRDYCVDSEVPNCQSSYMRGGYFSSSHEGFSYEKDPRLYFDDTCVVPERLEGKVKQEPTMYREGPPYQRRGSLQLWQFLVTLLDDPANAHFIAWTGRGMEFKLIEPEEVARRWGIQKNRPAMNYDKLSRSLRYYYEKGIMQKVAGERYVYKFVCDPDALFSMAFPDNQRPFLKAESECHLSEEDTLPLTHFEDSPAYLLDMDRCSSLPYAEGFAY
# ETV1, sequence (P50549 whole entry): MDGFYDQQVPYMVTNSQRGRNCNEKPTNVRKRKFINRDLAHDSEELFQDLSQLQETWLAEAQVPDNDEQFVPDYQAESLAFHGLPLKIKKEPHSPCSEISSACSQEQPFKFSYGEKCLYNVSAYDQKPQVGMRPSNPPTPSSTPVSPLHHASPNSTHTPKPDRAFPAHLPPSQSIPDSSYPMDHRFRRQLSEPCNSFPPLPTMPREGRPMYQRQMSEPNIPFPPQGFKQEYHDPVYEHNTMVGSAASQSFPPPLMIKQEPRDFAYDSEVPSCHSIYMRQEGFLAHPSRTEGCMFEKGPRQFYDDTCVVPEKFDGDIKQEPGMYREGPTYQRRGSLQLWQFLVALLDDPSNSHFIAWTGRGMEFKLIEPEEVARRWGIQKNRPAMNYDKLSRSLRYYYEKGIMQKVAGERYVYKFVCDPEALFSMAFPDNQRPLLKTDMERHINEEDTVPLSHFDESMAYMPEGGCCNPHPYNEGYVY
# HSF1, sequence (Q00613 whole entry): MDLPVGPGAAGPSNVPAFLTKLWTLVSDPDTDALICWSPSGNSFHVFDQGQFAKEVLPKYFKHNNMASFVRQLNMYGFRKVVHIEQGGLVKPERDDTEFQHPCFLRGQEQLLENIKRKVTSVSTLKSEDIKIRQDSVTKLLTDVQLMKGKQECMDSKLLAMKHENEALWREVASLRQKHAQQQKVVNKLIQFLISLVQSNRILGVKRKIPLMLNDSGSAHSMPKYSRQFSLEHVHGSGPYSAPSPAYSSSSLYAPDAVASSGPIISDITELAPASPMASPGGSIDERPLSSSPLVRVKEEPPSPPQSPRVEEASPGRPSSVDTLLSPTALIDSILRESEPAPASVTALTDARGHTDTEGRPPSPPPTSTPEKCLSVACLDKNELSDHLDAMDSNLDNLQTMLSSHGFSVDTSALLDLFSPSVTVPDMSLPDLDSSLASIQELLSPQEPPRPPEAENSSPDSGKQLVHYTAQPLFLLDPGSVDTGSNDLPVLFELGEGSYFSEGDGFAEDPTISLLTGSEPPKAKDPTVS
sequence,measurement,setting,value
TCCATG,binding signal,FEV,"1.11 fold enrichment (6-mer frequency, TF over GST control)"
same,binding signal,ETV5,"1.2 fold enrichment (6-mer frequency, TF over GST control)"
same,binding signal,HSF1,"1.1 fold enrichment (6-mer frequency, TF over GST control)"
same,binding signal,SPIC,"1.05 fold enrichment (6-mer frequency, TF over GST control)"
same,binding signal,ELF4,"1.16 fold enrichment (6-mer frequency, TF over GST control)"
same,binding signal,ELK4,"1.25 fold enrichment (6-mer frequency, TF over GST control)"
same,binding signal,ETV2,"1.2 fold enrichment (6-mer frequency, TF over GST control)"
same,binding signal,ELF3,"1.25 fold enrichment (6-mer frequency, TF over GST control)"
same,binding signal,CRX,"1.13 fold enrichment (6-mer frequency, TF over GST control)"
same,binding signal,ETV1,"1.09 fold enrichment (6-mer frequency, TF over GST control)"
same,binding signal,ERF,"1.1 fold enrichment (6-mer frequency, TF over GST control)"
same,binding signal,ETV3L,"1.17 fold enrichment (6-mer frequency, TF over GST control)"
same,binding signal,ETS2,"1.1 fold enrichment (6-mer frequency, TF over GST control)"
same,binding signal,SPDEF,"1.1 fold enrichment (6-mer frequency, TF over GST control)"
same,binding signal,ETV7,"1.03 fold enrichment (6-mer frequency, TF over GST control)"
same,binding signal,ELF5,"1.11 fold enrichment (6-mer frequency, TF over GST control)"
same,binding signal,ETV3,"1.19 fold enrichment (6-mer frequency, TF over GST control)"
same,binding signal,ETV6,"1.2 fold enrichment (6-mer frequency, TF over GST control)"
